From the supplement of paper PMC11732987, “Enantioselective OTUD7B fragment discovery through chemoproteomics screening and high-throughput optimisation” (Communications Chemistry, 2025)

Assays:
Assay in all cases: log2 ratio of Biotin-Ahx-Ub-VS probe labelling (fragment/DMSO); higher = less target engagement (more negative = stronger competition), active = hit call of the paper (q ≤ 0.05, log2 ratio ≤ -1)
Conditions in all cases: compound concentration: 200 uM; treatment time: 3 h
OTUD6B = biological target: T1, OTUD6B (UniProt Q8N6M0)
T1 sequence (whole entry): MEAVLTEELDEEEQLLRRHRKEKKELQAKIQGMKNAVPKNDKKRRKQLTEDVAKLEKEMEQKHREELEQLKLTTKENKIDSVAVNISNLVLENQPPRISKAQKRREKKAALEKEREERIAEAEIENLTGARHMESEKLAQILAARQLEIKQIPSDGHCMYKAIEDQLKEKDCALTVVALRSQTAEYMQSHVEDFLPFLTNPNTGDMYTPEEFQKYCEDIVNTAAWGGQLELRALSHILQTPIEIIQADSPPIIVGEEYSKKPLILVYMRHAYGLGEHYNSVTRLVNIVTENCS
Method in brief: (§1)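 The table lists average log2 ratios of fragment over vehicle, from an unpaired t-test on global-median-normalised Spectronaut label-free quantities. Proteins with ≥2 unique peptides were used. Samples were HEK293T lysate (495 µg) treated in triplicate with fragment at 200 µM or vehicle for 3 h, then with Biotin-Ahx-Ub-VS (0.5 µM final) for 1 h, with labelled DUBs NeutrAvidin-enriched and run by diaPASEF LC-MS/MS.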

OTUD7B = biological target: T2, OTUD7B (UniProt Q6GQQ9)
T2 sequence (whole entry): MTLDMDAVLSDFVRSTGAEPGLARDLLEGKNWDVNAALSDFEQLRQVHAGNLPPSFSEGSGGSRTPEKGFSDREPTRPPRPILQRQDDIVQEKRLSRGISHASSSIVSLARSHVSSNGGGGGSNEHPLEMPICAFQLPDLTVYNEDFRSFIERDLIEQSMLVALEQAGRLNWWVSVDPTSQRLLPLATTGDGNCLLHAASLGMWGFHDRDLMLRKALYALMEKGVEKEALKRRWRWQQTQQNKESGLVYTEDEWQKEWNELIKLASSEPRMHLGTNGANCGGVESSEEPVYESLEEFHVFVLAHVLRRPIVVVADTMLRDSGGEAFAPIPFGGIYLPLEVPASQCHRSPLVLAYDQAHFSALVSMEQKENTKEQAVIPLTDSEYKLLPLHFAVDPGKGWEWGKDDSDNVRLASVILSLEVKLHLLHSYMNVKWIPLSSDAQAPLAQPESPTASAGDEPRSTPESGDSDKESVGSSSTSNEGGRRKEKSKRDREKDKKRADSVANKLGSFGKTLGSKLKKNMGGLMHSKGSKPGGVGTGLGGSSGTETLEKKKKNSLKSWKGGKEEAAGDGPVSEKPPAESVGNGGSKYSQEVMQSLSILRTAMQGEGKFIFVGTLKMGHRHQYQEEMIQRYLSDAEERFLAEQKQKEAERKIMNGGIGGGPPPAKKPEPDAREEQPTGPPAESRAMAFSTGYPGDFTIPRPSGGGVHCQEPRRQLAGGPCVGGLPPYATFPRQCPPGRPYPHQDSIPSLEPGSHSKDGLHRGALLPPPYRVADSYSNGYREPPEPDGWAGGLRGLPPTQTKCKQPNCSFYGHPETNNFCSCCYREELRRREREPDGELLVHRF
Method in brief: as §1

PRPF8 = PRPF8 (UniProt Q6P2Q9)
Method in brief: as §1

PSMD7 = biological target: T3, PSMD7 (UniProt P51665)
T3 sequence (whole entry): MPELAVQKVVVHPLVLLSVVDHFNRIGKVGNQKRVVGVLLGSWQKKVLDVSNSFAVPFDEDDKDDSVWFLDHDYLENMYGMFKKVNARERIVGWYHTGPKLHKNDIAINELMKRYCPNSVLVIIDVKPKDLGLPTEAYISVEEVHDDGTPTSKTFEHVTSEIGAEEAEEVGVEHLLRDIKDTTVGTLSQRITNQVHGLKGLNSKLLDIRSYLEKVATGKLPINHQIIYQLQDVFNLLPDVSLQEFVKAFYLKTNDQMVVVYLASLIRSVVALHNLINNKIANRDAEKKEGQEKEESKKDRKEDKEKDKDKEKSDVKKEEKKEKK
Method in brief: as §1

UCHL1 = UCHL1 (UniProt P09936)
Method in brief: as §1

UCHL3 = biological target: T4, UCHL3 (UniProt P15374)
T4 sequence (whole entry): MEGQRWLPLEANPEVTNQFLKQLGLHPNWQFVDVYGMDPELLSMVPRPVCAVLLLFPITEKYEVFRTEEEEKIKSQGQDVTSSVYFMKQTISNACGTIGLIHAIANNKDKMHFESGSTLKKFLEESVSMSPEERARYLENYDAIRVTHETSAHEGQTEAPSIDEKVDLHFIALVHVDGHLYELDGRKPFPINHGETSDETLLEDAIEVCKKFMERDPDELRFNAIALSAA
Method in brief: as §1

UCHL5 = biological target: T5, UCHL5 (UniProt Q9Y5K5)
T5 sequence (whole entry): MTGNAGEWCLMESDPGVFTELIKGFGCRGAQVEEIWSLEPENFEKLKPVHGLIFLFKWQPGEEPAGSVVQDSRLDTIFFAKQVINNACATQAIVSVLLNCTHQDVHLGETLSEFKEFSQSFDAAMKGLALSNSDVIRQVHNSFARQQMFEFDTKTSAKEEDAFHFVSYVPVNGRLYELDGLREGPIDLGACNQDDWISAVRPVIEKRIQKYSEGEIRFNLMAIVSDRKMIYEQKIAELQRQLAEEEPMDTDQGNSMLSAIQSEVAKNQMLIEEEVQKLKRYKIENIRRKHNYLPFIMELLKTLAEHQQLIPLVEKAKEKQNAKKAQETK
Method in brief: as §1

USP10 = USP10 (UniProt Q14694)
Method in brief: as §1

USP15 = biological target: T6, USP15 (UniProt Q9Y4E8)
T6 sequence (whole entry): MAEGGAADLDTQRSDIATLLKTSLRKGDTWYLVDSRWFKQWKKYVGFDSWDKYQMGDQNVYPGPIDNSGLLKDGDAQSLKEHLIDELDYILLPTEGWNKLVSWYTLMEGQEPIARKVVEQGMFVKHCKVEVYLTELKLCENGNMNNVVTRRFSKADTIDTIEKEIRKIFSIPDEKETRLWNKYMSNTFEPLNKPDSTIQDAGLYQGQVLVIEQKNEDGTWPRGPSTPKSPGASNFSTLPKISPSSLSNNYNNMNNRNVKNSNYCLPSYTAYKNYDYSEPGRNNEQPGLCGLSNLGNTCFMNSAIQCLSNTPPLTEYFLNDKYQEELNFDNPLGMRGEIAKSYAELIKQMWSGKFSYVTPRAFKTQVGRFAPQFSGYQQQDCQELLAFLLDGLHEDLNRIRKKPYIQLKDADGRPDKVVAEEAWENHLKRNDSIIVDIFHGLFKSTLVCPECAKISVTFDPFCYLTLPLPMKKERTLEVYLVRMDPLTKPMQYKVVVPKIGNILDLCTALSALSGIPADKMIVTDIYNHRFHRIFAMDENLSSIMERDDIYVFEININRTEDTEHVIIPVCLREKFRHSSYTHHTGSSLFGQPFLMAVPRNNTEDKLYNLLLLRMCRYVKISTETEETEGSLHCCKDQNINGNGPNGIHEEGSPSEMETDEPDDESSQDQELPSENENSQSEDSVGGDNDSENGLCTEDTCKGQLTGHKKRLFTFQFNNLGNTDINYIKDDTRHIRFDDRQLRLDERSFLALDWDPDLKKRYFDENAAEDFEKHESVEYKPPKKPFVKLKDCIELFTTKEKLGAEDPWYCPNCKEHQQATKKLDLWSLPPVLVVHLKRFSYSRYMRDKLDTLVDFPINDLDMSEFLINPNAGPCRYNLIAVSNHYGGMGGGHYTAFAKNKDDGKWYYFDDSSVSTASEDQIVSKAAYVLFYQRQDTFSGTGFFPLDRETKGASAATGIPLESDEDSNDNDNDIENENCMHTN
Method in brief: as §1

USP16 = USP16 (UniProt Q9Y5T5)
Method in brief: as §1

Measured: log2 ratio of Biotin-Ahx-Ub-VS probe labelling

USP10, sequence (Q14694 whole entry): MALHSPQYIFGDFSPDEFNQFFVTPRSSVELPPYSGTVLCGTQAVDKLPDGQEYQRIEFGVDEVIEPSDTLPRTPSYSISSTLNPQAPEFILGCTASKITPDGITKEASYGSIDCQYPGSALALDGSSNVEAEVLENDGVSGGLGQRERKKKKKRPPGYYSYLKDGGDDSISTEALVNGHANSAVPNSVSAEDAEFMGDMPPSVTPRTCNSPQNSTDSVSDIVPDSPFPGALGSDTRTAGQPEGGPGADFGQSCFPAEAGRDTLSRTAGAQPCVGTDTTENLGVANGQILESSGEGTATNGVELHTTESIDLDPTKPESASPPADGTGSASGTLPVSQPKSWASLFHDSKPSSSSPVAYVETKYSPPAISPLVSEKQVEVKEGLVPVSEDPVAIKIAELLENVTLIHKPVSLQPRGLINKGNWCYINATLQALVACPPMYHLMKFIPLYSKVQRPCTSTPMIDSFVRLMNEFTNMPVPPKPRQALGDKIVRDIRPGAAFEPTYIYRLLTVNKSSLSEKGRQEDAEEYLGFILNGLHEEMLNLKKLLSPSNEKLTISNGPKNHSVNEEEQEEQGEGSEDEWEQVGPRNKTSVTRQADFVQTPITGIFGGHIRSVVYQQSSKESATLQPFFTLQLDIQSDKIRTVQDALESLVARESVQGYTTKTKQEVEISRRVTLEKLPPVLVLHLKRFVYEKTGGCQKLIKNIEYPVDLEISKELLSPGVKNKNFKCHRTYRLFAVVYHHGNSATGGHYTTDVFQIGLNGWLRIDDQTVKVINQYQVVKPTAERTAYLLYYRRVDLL
USP16, sequence (Q9Y5T5 whole entry, looked up): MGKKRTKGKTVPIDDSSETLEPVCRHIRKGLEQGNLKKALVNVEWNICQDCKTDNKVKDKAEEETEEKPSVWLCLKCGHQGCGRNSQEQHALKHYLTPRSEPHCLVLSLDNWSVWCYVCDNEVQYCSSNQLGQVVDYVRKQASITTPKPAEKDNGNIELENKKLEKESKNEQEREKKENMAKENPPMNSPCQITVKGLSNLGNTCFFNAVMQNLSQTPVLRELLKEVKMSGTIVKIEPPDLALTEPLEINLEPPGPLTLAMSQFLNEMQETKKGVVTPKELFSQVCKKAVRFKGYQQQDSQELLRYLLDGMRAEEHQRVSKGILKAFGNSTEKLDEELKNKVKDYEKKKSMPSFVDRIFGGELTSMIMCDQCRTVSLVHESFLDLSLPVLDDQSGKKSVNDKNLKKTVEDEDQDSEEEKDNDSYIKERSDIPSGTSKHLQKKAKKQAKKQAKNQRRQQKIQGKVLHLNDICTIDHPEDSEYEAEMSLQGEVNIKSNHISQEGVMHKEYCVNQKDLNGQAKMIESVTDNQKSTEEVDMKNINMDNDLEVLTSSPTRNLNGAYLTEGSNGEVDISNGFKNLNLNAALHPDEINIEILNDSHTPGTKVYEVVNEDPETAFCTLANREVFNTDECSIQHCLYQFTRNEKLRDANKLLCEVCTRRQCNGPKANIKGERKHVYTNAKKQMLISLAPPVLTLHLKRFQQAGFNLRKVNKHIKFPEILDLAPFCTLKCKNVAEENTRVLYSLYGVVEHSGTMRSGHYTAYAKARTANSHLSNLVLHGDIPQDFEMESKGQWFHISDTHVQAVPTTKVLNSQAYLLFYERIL
UCHL1, sequence (P09936 whole entry, looked up): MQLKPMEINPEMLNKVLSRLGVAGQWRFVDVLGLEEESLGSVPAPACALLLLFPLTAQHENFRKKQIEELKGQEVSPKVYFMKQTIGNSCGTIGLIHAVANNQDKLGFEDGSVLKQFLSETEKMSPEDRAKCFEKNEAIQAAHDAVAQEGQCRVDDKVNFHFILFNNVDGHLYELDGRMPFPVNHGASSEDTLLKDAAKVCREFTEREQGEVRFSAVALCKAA

O=C(CCl)N1CCC(c2nc3ccccc3o2)CC1
active: UCHL1 -1.65
inactive: OTUD6B -0.508 | OTUD7B -0.632 | PRPF8 -0.0832 | PSMD7 -0.495 | UCHL3 0.054 | UCHL5 -0.349 | USP10 -0.114 | USP15 -0.214 | USP16 0.149
